High-throughput results from PubChem BioAssay.
Compounds with a hit are over-represented: about 19% of the library has one in this group of screens.
DT40 TDP1 no CPT: qHTS for Inhibitors of human tyrosyl-DNA phosphodiesterase 1 (TDP1): qHTS in cells in absence of CPT; AID 686978, 2013; DT40 Tdp1-/- hTDP1 cells, no CPT, ATP luminescence, 48 h; Potency, µM (top dose mostly 46.2 µM), without a hit: top-dose activity change, negative = growth inhibition, hits mostly inhibitors; actives 15% (n = 420,000); also: potency is read from the fitted curve at half-maximal effect; nearly all actives have a fitted effect of over 55% in size
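Camptothecin absent (DMSO only). Human TDP1-complemented DT40 knockout cells, 400 cells/well, 37 °C for minimum 48 hr; ATP measured via CellTiter-Glo, 30 min dark incubation, luminescence.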
IL-1B inflam inh: inflammasome signaling inhibition, IL-1 beta readout; THP-1 LPS/ATP IL-1B secretion, AlphaLISA, 16 h; stronger effect = lower value; actives 4.7% (n = 360,000); AID 743279; activity change, % at 57.5 µM; in the data active = activity change below about -50%; inconclusive = mostly about -30% to -49%
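Secreted IL-1B measured by AlphaLISA bead assay after 16 h compound exposure of THP-1 cells; compounds (final up to 57.5 uM) added 1 h before LPS (250 ng/mL) and ATP (1.25 mM) stimulation; lower signal means less secretion.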
HT1080 IDH1KD tx: HT-1080 IDH1 knockdown cell toxicity (counter line) | HT-1080 IDH1 knockdown viability, ATP luminescence, 48 h | AID 686971 | actives 2% (n = 360,000) | Potency, µM (doses to about 46.1 µM), for inactives: top-dose activity, negative = toxicity, usual class: cytotoxic;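 also: potency is read from the fitted curve at half-maximal effect; 0% = DMSO wells and -100% = cell-free medium wells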
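Cytotoxicity counter-line: IDH1KD HT-1080, 48 h, CellTiter-Glo. Curves classed by r2, magnitude and activity.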
DT40 TDP1 CPT: growth inhibition of DT40 Tdp1-/-;hTDP1 cells with camptothecin (screen for TDP1 inhibitors) | AID 686979 | chicken DT40 Tdp1-/-;hTDP1 cells + 20 nM CPT, ATP luminescence, 48 h | actives 12% (n = 420,000) | Potency, µM (top dose mostly 46.2 µM), inactives show at the top dose activity change, negative = growth inhibition, usual class: inhibitors; also: potency is read from the fitted curve at half-maximal effect; nearly all actives have a fitted effect of over 55% in size
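Chicken DT40 Tdp1-/- cells stably complemented with human TDP1 were seeded at 400 cells/well in medium containing 20 nM camptothecin, exposed to pin-transferred compounds, and grown at 37 °C for at least 48 hr. Viability was read as ATP luminescence.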
HT1080NT lethal: kills 2HG-producing HT-1080-NT fibrosarcoma cells. HT-1080-NT fibrosarcoma viability, CellTiter-Glo ATP luminescence, 48 h. Potency, µM (doses to about 46.1 µM), without a hit: at the top dose activity, negative = less viability, most hits filed as cytotoxic. actives 1.6% (n = 360,000). AID 686970;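 also: NT is the 2HG producing partner of a matched IDH1 knockdown line; potency is read from the fitted curve at half-maximal effect; 0% = DMSO-treated cells and -100% = media-only wells without cells; nearly all actives have a fitted effect of over 55% in size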
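HT-1080-NT fibrosarcoma cells (2HG-overproducing), 750 cells/well in RPMI with 5% FBS, dosed after 2 h and incubated 48 h at 37C. CellTiter-Glo luminescence normalized to DMSO and no-cell wells; concentration-response curves fitted and classed.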
* marks the source's active call; other numbers are inactive results; ? = inconclusive; . = not tested or not shown. Unless noted, calls follow the shape of the dose curve; as a rule, active = well fitted curve in the direction sought with a large enough effect; inconclusive = small, poorly fitted or top-dose-only effect, or another doubt; inactive = no such curve, though single readings can be large; an effect the other way counts as inactive or inconclusive. Unless noted, % is scaled to controls: 0 for no effect and ±100 for the full control effect.

SMILES	DT40 TDP1 no CPT	IL-1B inflam inh	HT1080 IDH1KD tx	DT40 TDP1 CPT	HT1080NT lethal
Cc1cc2nc(-c3ccc[nH]c3=O)n(Cc3ccccc3F)c2cc1C	?	0.0	10.6%	-16.9%	23.7%
O=C(CSc1ncccn1)Nc1cc(Cl)ccc1[N+](=O)[O-]	-10.0%	30.3	1.8%	-1.5%	0.4%
COc1cccc(CNC(=O)c2ccc(C)c(NC3=NC4CS(=O)(=O)CC4S3)c2)c1 (stereo not given)	8.3%	-2.5	-3.3%	1.1%	-1.7%
CCN(CC)CCCNC(CC(=O)Nc1cccc([N+](=O)[O-])c1)C(=O)O (stereo not given)	-4.7%	25.8	6.8%	0.8%	0.9%
CCOC(=O)Cn1nnc(-c2ccc([N+](=O)[O-])cc2)n1	-3.3%	-6.6	-0.4%	?	3.7%
COc1ccc2[nH]c(C)c(-c3csc(N)n3)c2c1	10.8%	12.5	-5.8%	-2.7%	-1.4%
Cc1ccc2nc(CSc3nnc(Nc4ccccc4F)s3)cc(=O)n2c1	16.4µM*	0.3	-26.0%	?	?
CSCC[C@H](NC(=O)Nc1ccc(OC(F)(F)F)cc1)C(=O)O	-11.8%	10.7	5.2%	9.0%	?
CC(C)c1ccc2[nH]c(O)c(N=NC(=O)c3cccc(S(=O)(=O)Nc4cccc(Cl)c4)c3)c2c1	?	2.6	1.2%	?	7.3%
CCN(CC)S(=O)(=O)c1cc(C(=O)Nc2ccncc2)ccc1Cl	15.8µM*	-56.0*	-22.4%	23.1µM*	0.0%
O=[N+]([O-])c1cc(Cl)cc(C2=NCCN2)c1	?	6.4	-21.6%	18.4µM*	-2.4%
CC(NCC(O)c1ccc([N+](=O)[O-])cc1)C12CC3CC(CC(C3)C1)C2 (stereo not given)	?	-84.7*	23.1µM*	?	18.4µM*
Nc1ccc2nc(-c3ccc(O)cc3)sc2c1	20.6µM*	.	.	20.6µM*	.
O=C(/C=C/c1ccccc1[N+](=O)[O-])N1CCc2ccccc2C1	16.4µM*	-53.3*	-9.6%	?	-4.1%
CC(=O)NCCNC(=O)CCCc1nnc2n(CC(C)C)c(=O)c3sccc3n12	-21.5%	.	.	-2.7%	.
COc1cc(/C=C(\C#N)c2nc3ccc(C)cc3[nH]2)c([N+](=O)[O-])cc1OC	?	-89.1*	?	-28.2%	-19.4%
O=C1SC(c2ccccc2)=C/C1=C\N1CCCCC1	-13.1%	-24.1	-5.1%	-7.9%	2.2%
CCc1nc2ccccc2c(=O)n1NC(=O)c1c(O)c2ccccc2n(CC)c1=O	?	60.5	2.0%	?	-9.8%
Cn1c(=O)c2cc(NC(=O)NCc3ccc(F)cc3)ccc2n1C/C=C/c1ccccc1	9.2µM*	62.6	?	8.2µM*	?
O=C(Nc1ccc(F)cc1)Nc1sccc1-c1nc2ccccc2s1	?	-9.4	18.4µM*	?	16.4µM*
CCN(CC)CCN(C(=O)c1ccco1)c1nc2c(C)cccc2s1	20.6µM*	.	.	14.6µM*	.
Cc1cccc(N2CCN(c3ncnc4c3nc3n4CCCCC3)CC2)c1C	?	.	.	25.9µM*	.
COc1cccc(C(O)c2ncc(-c3cccc(F)c3)[nH]2)c1 (stereo not given)	-25.5%	-20.1	17.1%	?	-1.0%
COC(=O)c1cc(S(=O)(=O)N2CCN(C(=O)c3ccco3)CC2)cn1C	-26.3%	13.4	7.8%	-12.3%	2.5%
CCOc1ccccc1OCCCNCc1ccco1	?	-10.7	4.1%	3.3%	4.0%
